The values below come from PMC11062922 (Nature Chemical Biology, 2023).

Like-named read-outs stand apart in the source and are kept apart here.

Holding throughout (parameters): species or system human, MV4-11 + K-562 + COLO205 + SK-N-BE2 + OVCAR-8
One experiment has as its system CAMK2D. As to conditions: read-out: apparent Kd, compound concentrations: 100 nM and 1000 nM (sheet 'Samples'), n = 1.
The subject of another experiment is GSK3A. As to conditions: compound concentrations:0.3nM, 1nM, 3nM, 10nM, 30nM, 100nM, 300nM, 1000nM,R2:0.98891896520214295,slope:0.86644868747919301,EC50 Standard Error, by the legend:Standard error of the EC50 estimation as provided by the drc package.
In the next experiment the test system is GSK3B. The conditions noted are these: compound concentrations:0.3nM, 1nM, 3nM, 10nM, 30nM, 100nM, 300nM, 1000nM,R2:0.97796062612419798,slope:0.95181625856524898,EC50 Standard Error, by the legend:Standard error of the EC50 estimation as provided by the drc package.
For the next experiment, the system named is LATS1. The conditions noted are these: compound concentrations:0.3nM, 1nM, 3nM, 10nM, 30nM, 100nM, 300nM, 1000nM,R2:0.99282697672558795,slope:1.31312375653091,EC50 Standard Error, by the legend:Standard error of the EC50 estimation as provided by the drc package.
In another experiment the test system is PRKX. As to conditions: compound concentrations:0.3nM, 1nM, 3nM, 10nM, 30nM, 100nM, 300nM, 1000nM,R2:0.99104054700331501,slope:1.8352310088782899,EC50 Standard Error, by the legend:Standard error of the EC50 estimation as provided by the drc package.
The subject of another experiment is PI4KA. The conditions noted are these: read-out: apparent Kd, n = 1.
The subject of the next experiment is COX5A. As to conditions: read-out: apparent Kd, n = 1.
For a further experiment, the system named is NQO1. As to conditions: read-out: apparent Kd, n = 1.
In a further experiment the test system is CLK2. As to conditions: read-out: apparent Kd, compound concentrations: 100 nM and 1000 nM (sheet 'Samples'), n = 1.
The test system of the next experiment is CSNK1G3. The conditions noted are these: read-out: apparent Kd, compound concentrations: 100 nM and 1000 nM (sheet 'Samples'), n = 1.
A further experiment concerns ILK. As to conditions: read-out: apparent Kd, n = 1.
A further experiment relates to RPS6KA5. The conditions noted are these: read-out: apparent Kd, n = 1.
In a further experiment the test system is CDK13. The conditions noted are these: read-out: apparent Kd, compound concentrations: 100 nM and 1000 nM (sheet 'Samples'), n = 1.
Another experiment concerns DDR2. As to conditions: read-out: apparent Kd; compound concentrations: 100 nM and 1000 nM (sheet 'Samples'), CATDS: 5.5525356317498699E-2; n = 1.
The test system of the next experiment is STRADA. The conditions noted are these: read-out: apparent Kd, n = 1.
Another experiment has as its system MET. As to conditions: read-out: apparent Kd; compound concentrations:100 nM and 1000 nM (sheet 'Samples'); n = 1.
Setting [1] is: compound concentrations:100 nM and 1000 nM (sheet 'Samples').
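Throughout, for EC50: competition pulldown with Kinobeads ε in cell lysates, inhibitor preincubated 45 min at 4 °C, bound kinases quantified by LC–MS/MS against DMSO control.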
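Throughout, for Kd: competition pulldown with Kinobeads ε in cell lysates, inhibitor preincubated 45 min at 4 °C, bound kinases quantified by LC–MS/MS against DMSO control.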

Turning to `Cc1ccc(Nc2ccnc(Nc3ccc4c(c3)CS(=O)(=O)C4)n2)cc1O.Cl` [GW579362A], in the experiment on CAMK2D (CATDS: 4.2472769063291602E-2), the potency estimated from few doses was 502 nM. For `CCn1c(-c2nonc2N)nc2c(C#CC(C)(C)O)nc(OCCN)cc21.CCn1c(-c2nonc2N)nc2c(C#CC(C)(C)O)nc(OCCN)cc21.Cl.Cl` [GSK902056A], the EC50 in the experiment with GSK3A was 173 nM; in the experiment on GSK3B, 296 nM; in the experiment with LATS1 it was 87.4 nM; with PRKX, 127 nM. Besides, the Kd with GSK3A (read-out: apparent Kd) is 164 nM; with GSK3B (read-out: apparent Kd), 288 nM; with LATS1 (read-out: apparent Kd) it was 87.4 nM; in the experiment with PRKX (read-out: apparent Kd), 127 nM. With `Cc1cccc(Nc2nc(N[C@H]3CCNC3)ncc2C(N)=O)c1.Cl` [GSK2197149A], the potency estimated from few doses with PI4KA (setting [1]) is 1420 nM. `Cc1cc(-c2ccnc(Nc3cccc(C#N)c3)n2)cc(C)c1O` [GSK1440913A]: in the experiment with COX5A (compound concentrations: 100 nM and 1000 nM (sheet 'Samples'), CATDS: 8.0504484678198804E-2), the potency estimated from few doses was 1300 nM. Consider `CNCc1ccc(-c2cc(-c3nc(-c4ccc(S(=O)(=O)C(C)C)cc4)cnc3N)on2)cc1` [VE-822], for which the potency estimated from few doses with NQO1 (setting [1]) was 1090 nM. Take `c1ccc(-c2n[nH]cc2Nc2ccnc3ccccc23)nc1` [GW694077X]: in the experiment with CLK2 (CATDS: 3.5523964233137598E-2), the potency estimated from few doses was 477 nM.

As for `CNc1cc(-c2ccc3c(N)n[nH]c3c2)nc(N)n1` [GSK2224810A], the potency estimated from few doses in the experiment with NQO1 (setting [1]) was 1440 nM.

Take `O=C(O)C(F)(F)F.O=c1[nH]ccc2nc(N[C@@H]3CCNC3)nc(Nc3ccc4c(c3)S(=O)(=O)CC4)c12` [GSK2181306A]: the potency estimated from few doses in the experiment with CSNK1G3 (CATDS: 9.3335280079581504E-3) is 1060 nM; in the experiment with ILK (compound concentrations: 100 nM and 1000 nM (sheet 'Samples'), CATDS: 7.7202242880441098E-3), 2320 nM; in the experiment with RPS6KA5 (compound concentrations: 100 nM and 1000 nM (sheet 'Samples'), CATDS: 8.4236521656491804E-3) it was 1550 nM. Turning to `NCC(NC(=O)c1cc(-c2cn[nH]c2)c(-c2ccnc3[nH]ccc23)s1)c1ccccc1.NCC(NC(=O)c1cc(-c2cn[nH]c2)c(-c2ccnc3[nH]ccc23)s1)c1ccccc1.O=C(O)C(F)(F)F.O=C(O)C(F)(F)F` (centres unmarked) [GSK1325775A], the potency estimated from few doses with PI4KA (compound concentrations: 100 nM and 1000 nM (sheet 'Samples'), CATDS: 3.4236292814805502E-2) was 1310 nM.

Take `CCn1c(-c2cccnc2O)nc2cnccc21` [SB-736715]: the potency estimated from few doses was 2060 nM in the experiment on CSNK1G3 (CATDS: 1.22763705207965E-2); 1980 nM with ILK (compound concentrations: 100 nM and 1000 nM (sheet 'Samples'), CATDS: 1.2476704483333699E-2); 1170 nM in the experiment with PI4KA (compound concentrations: 100 nM and 1000 nM (sheet 'Samples'), CATDS: 1.5744300181729402E-2). Regarding `O=C(O)C(F)(F)F.O=C(O)C(F)(F)F.O=c1[nH]ccc2nc(N[C@@H]3CCCNC3)nc(Nc3ccc(S(=O)(=O)N4CCOCC4)cc3)c12.O=c1[nH]ccc2nc(N[C@@H]3CCCNC3)nc(Nc3ccc(S(=O)(=O)N4CCOCC4)cc3)c12` [GSK2177277A], the potency estimated from few doses with COX5A (compound concentrations: 100 nM and 1000 nM (sheet 'Samples'), CATDS: 6.6138643227552996E-3) is 1310 nM; with CSNK1G3 (CATDS: 7.8894585802162295E-3), 605 nM. On to `CCN(CC)Cc1ccc(Nc2nccc(-c3cnn4ncccc34)n2)cc1` [GW780056X], for which the results for the potency estimated from few doses with CAMK2D (CATDS: 2.8805291945328802E-2) and in the experiment on CDK13 (CATDS: 1.9982527917222499E-2) were 472 nM and 1330 nM, respectively.

As to `c1cnn2ncc(-c3ccnc(Nc4ccc5c(c4)OCCO5)n3)c2c1` [GW806290X], in the experiment on NQO1 (compound concentrations: 100 nM and 1000 nM (sheet 'Samples'), CATDS: 2.4144843754049801E-2), the potency estimated from few doses was 1040 nM. Take `CN(c1ccc(NC(=O)NCCN2CCOCC2)cc1)c1ccnc(Nc2ccc(CS(C)(=O)=O)cc2)n1.Cl` [GW830365A]: in the experiment on DDR2, the potency estimated from few doses was 940 nM. As to `COc1cc[nH]c1/C=C1\C(=O)Nc2ccc(F)c(C#CC3(O)CCNCC3)c21.Cl` [RO0282986-001], the potency estimated from few doses in the experiment with CAMK2D (CATDS: 2.4491980048065101E-2) is 142 nM; with CLK2 (CATDS: 1.56056735722173E-2) it was 360 nM; with STRADA (compound concentrations: 100 nM and 1000 nM (sheet 'Samples'), CATDS: 9.4665319729240003E-3), 1660 nM.

As for `Cc1ccccc1C1=C(c2cn(C)c3ccccc23)C(=O)NC1=O` [RO0317612-000], the potency estimated from few doses in the experiment with COX5A (compound concentrations: 100 nM and 1000 nM (sheet 'Samples'), CATDS: 0.16821535460753201) is 767 nM.

With `Cl.Cl.NCC(NC(=O)c1cc(-c2ccnc3[nH]ccc23)cs1)c1ccccc1.NCC(NC(=O)c1cc(-c2ccnc3[nH]ccc23)cs1)c1ccccc1` (centres unmarked) [GSK1229959A], the potency estimated from few doses in the experiment on RPS6KA5 (compound concentrations: 100 nM and 1000 nM (sheet 'Samples'), CATDS: 1.83168013487864E-2) is 1240 nM. As to `Nc1nc(-c2ccc3c(N)n[nH]c3c2)cc(N2CCCC(NC(=O)c3ccccc3)C2)n1` (centres unmarked) [GSK2286775B], the values for the potency estimated from few doses with ILK (setting [1]), in the experiment with MET and with NQO1 (setting [1]) were 1790 nM, 2250 nM and 1370 nM, respectively.

`CCn1c(-c2nonc2N)nc2cncc(C(=O)N3CC[C@H](N)C3)c21.Cl` [SB-772077-B]: the potency estimated from few doses in the experiment with RPS6KA5 (setting [1]) is 48.3 nM. For the compound `Cl.Cl.NC[C@H](CC1CCCCC1)NC(=O)c1ccc(-c2ccnc3[nH]ccc23)s1.NC[C@H](CC1CCCCC1)NC(=O)c1ccc(-c2ccnc3[nH]ccc23)s1` [GSK1581428A], the potency estimated from few doses in the experiment on RPS6KA5 (setting [1]) is 1340 nM. Consider `CN(C)C(=O)/C(C#N)=C/c1ccc(-c2nc3cnc4[nH]ccc4c3n2C2CCCCC2)o1` [FM-381], for which the potency estimated from few doses in the experiment on COX5A (setting [1]) is 756 nM. With `COc1cc[nH]c1/C=C1\C(=O)Nc2ccc(F)c(C#C[C@@H](O)[C@@H](N)[C@@H](C)O)c21` [RO0283120-000], in the experiment with STRADA (setting [1]), the potency estimated from few doses was 2010 nM.

`NS(=O)(=O)c1ccc(NC=C2C(=O)Nc3ccc4ncsc4c32)cc1` [GW589933X]: the potency estimated from few doses with CDK13 (CATDS: 1.7118564959648301E-2) is 1700 nM. On to `Cc1occc1-c1nc(N)c(OC[C@@H](N)Cc2c[nH]c3ccccc23)cc1-c1cc2c(C)n[nH]c2cn1` [GSK1660450B], for which the potency estimated from few doses in the experiment with COX5A (setting [1]) was 824 nM. As to `CCC(CC)(CC)n1cnc2c(N)ncnc21` [SKF-97620], the potency estimated from few doses in the experiment on CSNK1G3 (CATDS: 2.4754449130961701E-2) was 1820 nM; in the experiment with PI4KA (compound concentrations: 100 nM and 1000 nM (sheet 'Samples'), CATDS: 3.8493630683817899E-2), 553 nM; in the experiment with STRADA (compound concentrations: 100 nM and 1000 nM (sheet 'Samples'), CATDS: 2.3464375070220901E-2), 2220 nM.

A word on the EC50: it is the concentration giving half of the maximal effect.
